Compound activity from PubChem BioAssay.
A selection: hits, their analogues and other compounds. The true share with any hit is near 6.2%.
HT1080-NT tox = qHTS for induction of synthetic lethality in tumor cells producing 2HG: qHTS for the HT-1080-NT fibrosarcoma cell line; Potency, µM (top dose mostly 46.1 µM), most hits filed as cytotoxic; HT-1080-NT fibrosarcoma viability, CellTiter-Glo ATP luminescence, 48 h; 360,000 compounds, 1.6% hits;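 further: NT is the 2HG producing partner of a matched IDH1 knockdown line; nearly all actives have a fitted effect of over 55% in size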
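Toxicity toward the 2HG-producing NT line was scored as %Activity, normalised to DMSO and no-cell wells, from CellTiter-Glo luminescence after 48 hours' treatment.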
S2 tox = Viability Counterscreen for Primary qHTS for Inhibitors of ATXN expression; S2 cells (HEK-293 line with an ATXN2-luciferase reporter) viability, CellTiter-Fluor protease fluorescence, 24 h; Potency, µM (titrated, usually from 56.7 µM), most hits filed as cytotoxic; 400,000 compounds, 0.49% hits; AID 651635, 2014; further: nearly all actives have a fitted effect of over 40% in size
ATXN2 expr inh = Primary qHTS for Inhibitors of ATXN expression; 360,000 compounds, 0.72% hits; HEK-293 ATXN2-luciferase reporter, luminescence, 24 h; Potency, µM (doses to about 57 µM), actives largely listed as inhibitors; AID 1745845, 2022; further: nearly all actives have a fitted effect of over 55% in size
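ATXN2-luciferase reporter cells (luciferase flanked by upstream and downstream ATXN2 gene portions) were treated 24 h at 37 °C with compounds at up to 57 uM. SteadyGlo luminescence gave expression; GF-AFC fluorescence gave viability.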
KB-3-1 tox = qHTS assay for MDR1-selective chemotherapeutics: Primary screen using the parental adenocarcinoma cell KB-3-1; Potency, µM (series often up to 46.1 µM), most hits filed as cytotoxic; 400,000 compounds, 1.4% hits; KB-3-1 viability, CellTiter-Glo ATP luminescence, 72 h; further: nearly all actives have a fitted effect of over 60% in size
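Parental KB-3-1 adenocarcinoma cells in phenol-red-free DMEM with 10% FBS were pin-treated with compounds at several concentrations, incubated 72 h at 37 °C, and viability read by CellTiter-Glo luminescence; concentration-effect curves were fitted after normalization.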
HT1080 IDH1KD tx = qHTS for induction of synthetic lethality in tumor cells producing 2HG: qHTS for the HT-1080-IDH1KD cell line; HT-1080 IDH1 knockdown viability, ATP luminescence, 48 h; Potency, µM (doses to about 46.1 µM), most hits filed as cytotoxic; 360,000 compounds, 2% hits
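Viability of IDH1-knockdown HT-1080 fibrosarcoma cells was assessed by CellTiter-Glo after 48 h at 37 °C with titrated compound; concentration-effect curves were classified by fit quality and response size.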
KB-V1 cytotox = qHTS assay for MDR1-selective chemotherapeutics: Primary screen using the drug-selected MDR subline cells KB-V1 | Potency, µM (titrated, usually from 46.1 µM), usual class: cytotoxic | 400,000 compounds, 3.4% hits | KB-V1 MDR cells viability, CellTiter-Glo, 72 h; further: nearly all actives have a fitted effect of over 60% in size
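Compound-treated KB-V1 multidrug-resistant cells, 72 h, 37 degrees C; viability by CellTiter-Glo. Fitted qHTS curves give the values.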
Numbers stand for hits; – = inactive; ? = inconclusive; · = no result shown; [ ] = another dose, or the depositor's remark. The call rests on the fitted dose curve; in most records, active means well fitted curve in the direction sought with a large enough effect; inconclusive means small, poorly fitted or top-dose-only effect, or another doubt; inactive means no such curve, though single readings can be large; an effect the other way counts as inactive or inconclusive.

SMILES	HT1080-NT tox	S2 tox	ATXN2 expr inh	KB-3-1 tox	HT1080 IDH1KD tx	KB-V1 cytotox
c1ccc2c(C3=NNC(=NC4CCCCC4)SC3)c[nH]c2c1	?	–	–	–	?	–
Cc1cc(N2CCN(C)CC2)nc2ccc(NC(=S)NCCN3CCc4ccccc4C3)cc12	–	·	·	–	–	–
O=C(c1cc(-c2ccc(Cl)cc2)on1)N1CCCC1	–	?	?	–	–	–
COc1ccc(NC(=O)CCN2C(=O)[C@@H]3[C@H](C2=O)[C@H]2C=C[C@@H]3C2)cc1	18µM	–	–	–	?	–
Cc1ccc2nc3c(cc(C(N)=S)c(=N)n3CCCOC(C)C)c(=O)n2c1	?	·	–	?	11µM	?
O=C(CSc1nc(C2CCCCC2)n(-c2ccccc2)n1)NCC(F)(F)F	–	–	–	–	–	8.2µM
CCOc1ccc(Nc2nc3c(c(=O)[nH]2)CCCC3)cc1	–	–	–	–	–	18.4µM
COc1ccc(NCC(=O)n2c(C)c(C)c3ccccc32)cc1	?	·	–	11.6µM	?	?
CC(=O)N1CCc2c(sc(NC(=O)c3ccc4c(c3)OCCO4)c2C#N)C1	18.4µM	–	–	?	11.6µM	?
Cc1[nH]n(-c2ccc(Br)cc2)c(=O)c1C=Nc1ccc(S(=O)(=O)Nc2nccs2)cc1	–	–	–	–	–	?
O=C(N/N=C/c1cc([N+](=O)[O-])ccc1O)c1ccncc1	?	?	·	–	–	?
C=CC[n+]1cccc2cc(Br)ccc21	·	·	·	–	·	–
CC(=O)N1CCCc2cc(S(=O)(=O)NCc3ccccc3Cl)ccc21	·	–	–	–	·	–
CN1CCc2nc3sc(C(=O)Nc4ccccc4C(F)(F)F)c(N)c3cc2C1	·	·	·	–	·	–
Cc1ccc(S(=O)(=O)N(CC(=O)N/N=C/c2ccco2)c2cc(Cl)cc(Cl)c2)cc1	?	–	–	–	?	18µM
CCc1ccc(NC(=O)Cn2c(=O)n(CCc3ccccc3)c(=O)c3sc4ccccc4c32)cc1	·	–	–	–	·	–
Cc1cc(O)c(C(c2cccc(F)c2)N2CCC(C)CC2)c(=O)n1Cc1ccco1 (stereo not given)	·	·	·	–	·	?
C/C(=N\Nc1ccc(Cl)cc1)c1c(O)cc(C)oc1=O	?	–	–	–	23µM	–
Cn1c(CNC(=O)CSc2n[nH]c(-c3ccccc3)n2)nc2ccccc21	·	·	·	–	·	–
O=C(NCc1ccccc1F)C1CCCN(C(=O)N2CCOc3ccccc32)C1 (stereo not given)	·	·	·	–	·	–
CCN(c1ccccc1)S(=O)(=O)c1ccc(NC(=O)c2nc(SC)ncc2Cl)cc1	·	?	–	–	·	?
O=C(c1ccc2c(c1)OCO2)N(Cc1cc2ccc(F)cc2nc1N1CCC(O)CC1)CC1CCCO1 (stereo not given)	·	–	·	·	·	·
O=C(O)c1ccc(N/N=C/c2ccc(OC(=O)c3cccc(Cl)c3)cc2)cc1	–	–	5µM	–	–	–
COc1cccc(N/C(SCc2ccccc2Cl)=C(/C#N)C(=O)NCc2cccs2)c1	–	–	–	–	–	15µM
COc1ccccc1-c1ccc2c(c1)C(C)(Cc1cccc(F)c1)C(=O)N2 (stereo not given)	?	–	?	?	?	21µM
SMILES	HT1080-NT tox	S2 tox	ATXN2 expr inh	KB-3-1 tox	HT1080 IDH1KD tx	KB-V1 cytotox
O=C1NCc2c1c1c3ccccc3[nH]c1c1[nH]c3ccccc3c21	·	·	·	?	·	–
CC(Nc1nc(N2CCNCC2)nc2ccccc12)c1ccccc1 (stereo not given)	?	?	?	–	15µM	–
Cc1nc(NCC2CCCO2)nc2c1C(=O)CC(C)(C)C2 (stereo not given)	–	–	–	–	–	21µM
O=C(c1ccc(S(=O)(=O)Cc2ccccc2F)c([N+](=O)[O-])c1)N1CCCCCC1	–	–	–	–	?	?
CCn1c2ccccc2c2nnc(SCN3C(=O)c4ccccc4C3=O)nc21	–	–	–	?	–	8.2µM
CCOc1ccc(N2CC(c3nc(-c4cc(OC)c(OC)c(OC)c4)no3)CC2=O)cc1 (stereo not given)	·	–	–	–	·	–
CCC(=O)N1c2ccc(S(=O)(=O)N3CCN(c4ccccc4)CC3)cc2CC1C (stereo not given)	·	–	–	–	·	–
COc1cccc(N2CCN(C(=O)CCS(=O)(=O)c3ccc4c(c3)CC(=O)N4C)CC2)c1	·	–	–	–	·	–
CCn1c2ccccc2c2cc(Nc3cc(C)nc4ncnn34)ccc21	0.581µM	?	?	0.231µM	1.03µM	?
COc1ccc(NC(=O)CCC(=O)c2cccs2)cc1S(=O)(=O)Nc1ccc(Cl)cc1	–	?	–	?	0.82µM	7.31µM
C/C(=N\NC(=O)Cn1nc(C)c(Br)c1C)c1cccs1	–	–	–	–	–	15µM
Clc1ccc(-c2nc3ccccn3c2Nc2ccc3c(c2)OCCO3)s1	·	–	–	–	·	–
CCOC(=O)C1(Cc2cccc(F)c2)CCN(Cc2cn(CC)nc2C)CC1	–	·	–	–	–	?
Cc1ccc(C(=O)Nc2cccc(C(=O)O)c2)cc1	–	–	2.5µM	–	?	–
Cc1cc(Nc2cccc(O)c2)c2cccc(Br)c2n1	·	·	–	–	·	–
COc1ccc(OC)c(-c2c3cc(O)c(=O)cc-3oc3cc(O)c(O)cc23)c1	?	20µM	?	–	?	–
Nc1cccc(S(=O)(=O)N2CCOCC2)c1	·	·	·	?	·	–
COc1ccc(C(=O)NCc2ccc(N3CCN(C(=O)OC(C)(C)C)CC3)cc2)cc1	–	–	–	?	–	0.73µM
COc1cc(NC(=O)Cn2c(=O)n(-c3ccccc3)c(=O)c3c4c(sc32)CCCC4)cc(OC)c1	·	–	–	–	·	?
CCOC(=O)c1csc(NC(=O)COc2ccc(Cl)cc2Cl)n1	–	–	–	–	–	23µM
O=Nc1ccc(NO)c2ccccc12	?	–	·	?	16.4µM	?
Cc1ccccc1OCC(=O)Nc1ccc2c(c1)OCCO2	–	–	·	–	–	–
COc1ccc(C(=O)C[n+]2cccc3cccc(O)c32)cc1	·	·	·	–	·	–
Cc1cccc(OCCNC(=O)c2ccc(Cl)c(S(=O)(=O)NCc3cccnc3)c2)c1	?	–	–	1.46µM	?	?
COc1cc(C=C2CCC/C(=C\c3ccc(O)c(OC)c3)C2=O)ccc1O	·	28.2µM	15.8µM	·	·	·
COc1cccc(C2=CC(c3cccc(OC)c3OC)n3nnnc3N2)c1 (stereo not given)	?	–	–	–	16µM	?
COc1cc(OC)c2ccc(=O)oc2c1C(CCN1CCCC(C)C1)c1ccc2c(c1)OCO2 (stereo not given)	–	28.2µM	–	–	–	–
